# According to PubChem BioAssay (NCI):
# The panel holds about 79,000 compounds, 15% with a hit somewhere; the sample as a whole holds those more often. Unmarked numbers belong to inactive results. Calls of active or inactive are those of the source. Rule as the data show it: active = growth inhibition above about 70%; inactive = the rest.
# Experiment: NCI Yeast Anticancer Drug Screen. Data for the cln2 rad14 strain (AID 165);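 also: 0% = growth equal to vehicle treated cultures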
# Conditions: S. cerevisiae cln2 rad14 strain, at 50.0 µM, hits give high values
# Method in brief: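 Yeast strain cln2 rad14, bearing defects in cell cycle control and DNA repair, serves as the test system; values reflect growth inhibition compared with vehicle.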
row,SMILES,growth inhibition
1,O=S(Cc1cc2c(cc1Br)OCO2)c1ccccc1 (stereo not given),-22.4%
2,CC1(C)C2CCC(C2)C1/C=C1/SC(=S)NC1=O (stereo not given),49%
3,Cc1cccc(NC(=O)CCl)c1C,11.8%
4,CN1C(=O)C(=O)N(C)C(=O)C1=O,7.1%
5,Cc1cccc(C)c1NC(=S)NC1CC(C)CC(C)(C)C1 (stereo not given),57.9%
6,COC(=O)C(C)n1c(C)csc1=S (stereo not given),-26.4%
7,COc1ccc2nc(Cl)sc2c1,21.4%
8,CC(=O)NC(NC(C)=O)c1ccccc1,-8.55%
9,CCOc1ccc(NC(=O)C(=O)C(/C(=N/N)C(=O)OC)c2nc3ccc([N+](=O)[O-])cc3[nH]c2=O)cc1 (stereo not given),13.3%
10,Cc1ccc(O)c(Cc2cc(C)cc(Cc3cc(C)ccc3O)c2O)c1,36.9%
11,CCC(=O)Oc1ccc(C(OC(=O)CC)OC(=O)CC)cc1OC,-20.2%
12,Cc1ccc(C(C(=O)O)C(Cl)(Cl)Cl)cc1 (stereo not given),0.7%
13,C[N+](C)(CC(=O)Nc1cc(C(F)(F)F)cc(C(F)(F)F)c1)CC(=O)Nc1ccc(Cl)c(C(F)(F)F)c1,99.3% (active)
14,CC(=O)OC1C=CCC2C(=O)C3=C(C(=O)c4ccccc4C3=O)C(=O)C12 (stereo not given),36.6%
15,CC(C)C(=O)c1ccccc1Cl,-0.35%
16,c1ccc(CCN=C2c3ccccc3-n3cccc32)nc1,-28.1%
17,CC(NC(=O)NCCCl)C1CC1 (stereo not given),-11.8%
18,CCCC[n+]1cc(C(N)=O)cc2ccccc21,-44.5%
19,NC(N)=Nc1ccc(Sc2ccc(N=C(N)N)cc2)cc1,-19.6%
20,NC(=O)c1cc(OCc2ccccc2)nc2nc(Cl)nc(N)c12,-15.8%

row,SMILES,growth inhibition
1,CN(C)C(=S)Oc1cc(Cl)c(Cl)cc1Cl,81.8% (active)
2,CC1=NN2C(=O)C(c3ccccc3)SC2=NC(C)(C)C1 (stereo not given),26.6%
3,O=C(O)c1ccc(F)cc1F,-32.7%
4,CC(=O)Nc1ccc(S(=O)(=O)Nc2ccc([N+](=O)[O-])cc2)cc1,-8.65%
5,COc1cc(/C=N/N=C(\N)NO)cc(OC)c1OC,6.35%
6,O=C(NO)c1ccc([N+](=O)[O-])cc1,7.05%
7,O=C(Oc1cccc2ccccc12)c1cccnc1,-38%
8,CCCCCCCSCC(O)COC(c1ccccc1)(c1ccccc1)c1ccccc1 (stereo not given),-20%
9,COc1ccc(NC(=O)C(=O)C2CNC(=O)NC2=O)c(OC)c1 (stereo not given),-6.65%
10,N#Cc1cccc(CC(O)(c2ccccc2)c2ccccc2)c1,11%
11,CN(Cc1ccccc1)C(=O)Nc1ccc(F)c([N+](=O)[O-])c1,-4.2%
12,CCCCCCCCCCCCCCCCCC(=O)OC(C(O)C=O)C(O)C(O)CO (stereo not given),23.9%
13,CCOC(=O)N1C2C=C(C)C(ON2C(=O)c2ccccc2)C2C(C)C(=O)N21 (stereo not given),18.1%
14,Cc1ccc(-c2cs/c(=N\N=C3/CSC(=O)N3Cc3ccccc3)n2-c2ccccc2)cc1,0.35%
15,CCc1ccc(CC)c(OC)c1,-27.2%
16,O=C(O)CSc1n[nH]c(-c2ccccc2)n1,2.55%
17,Nc1cccc(OCc2nc(N)nc(N)c2-c2ccc(Cl)cc2)c1,-6.6%
18,CC(=O)C(=C(c1ccccc1)c1ccccc1)c1ccccc1,-1.4%
19,O=C(O)C1=C(C(=O)O)C2CCCC3C4CCCCC4N(N1)C23 (stereo not given),3.9%
20,Nc1ccccc1C(=O)Nc1ccccn1,5.35%

# Experiment: NCI Yeast Anticancer Drug Screen. Data for the bub3 strain (AID 167)
# Conditions: S. cerevisiae bub3 mutant strain, at 50.0 µM, hits give high values
# Method in brief: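 Growth of a checkpoint-deficient yeast mutant is measured after compound exposure. Values represent inhibition relative to vehicle.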
row,SMILES,growth inhibition
1,O=S(Cc1cc2c(cc1Br)OCO2)c1ccccc1 (stereo not given),-37.7%
2,CC1(C)C2CCC(C2)C1/C=C1/SC(=S)NC1=O (stereo not given),17.8%
3,Cc1cccc(NC(=O)CCl)c1C,-21.9%
4,CN1C(=O)C(=O)N(C)C(=O)C1=O,12.8%
5,Cc1cccc(C)c1NC(=S)NC1CC(C)CC(C)(C)C1 (stereo not given),63%
6,COC(=O)C(C)n1c(C)csc1=S (stereo not given),16.6%
7,COc1ccc2nc(Cl)sc2c1,42.1%
8,CC(=O)NC(NC(C)=O)c1ccccc1,-26.4%
9,CCOc1ccc(NC(=O)C(=O)C(/C(=N/N)C(=O)OC)c2nc3ccc([N+](=O)[O-])cc3[nH]c2=O)cc1 (stereo not given),7%
10,Cc1ccc(O)c(Cc2cc(C)cc(Cc3cc(C)ccc3O)c2O)c1,-2.85%
11,CCC(=O)Oc1ccc(C(OC(=O)CC)OC(=O)CC)cc1OC,9.45%
12,Cc1ccc(C(C(=O)O)C(Cl)(Cl)Cl)cc1 (stereo not given),-6.45%
13,C[N+](C)(CC(=O)Nc1cc(C(F)(F)F)cc(C(F)(F)F)c1)CC(=O)Nc1ccc(Cl)c(C(F)(F)F)c1,99.4% (active)
14,CC(=O)OC1C=CCC2C(=O)C3=C(C(=O)c4ccccc4C3=O)C(=O)C12 (stereo not given),65%
15,CC(C)C(=O)c1ccccc1Cl,2.7%
16,c1ccc(CCN=C2c3ccccc3-n3cccc32)nc1,10.6%
17,CC(NC(=O)NCCCl)C1CC1 (stereo not given),-14.4%
18,CCCC[n+]1cc(C(N)=O)cc2ccccc21,5.7%
19,NC(N)=Nc1ccc(Sc2ccc(N=C(N)N)cc2)cc1,-4.65%
20,NC(=O)c1cc(OCc2ccccc2)nc2nc(Cl)nc(N)c12,-0.8%

row,SMILES,growth inhibition
1,CN(C)C(=S)Oc1cc(Cl)c(Cl)cc1Cl,91.3% (active)
2,CC1=NN2C(=O)C(c3ccccc3)SC2=NC(C)(C)C1 (stereo not given),-9.15%
3,O=C(O)c1ccc(F)cc1F,-3.75%
4,CC(=O)Nc1ccc(S(=O)(=O)Nc2ccc([N+](=O)[O-])cc2)cc1,-31.9%
5,COc1cc(/C=N/N=C(\N)NO)cc(OC)c1OC,1%
6,O=C(NO)c1ccc([N+](=O)[O-])cc1,17.8%
7,O=C(Oc1cccc2ccccc12)c1cccnc1,19.7%
8,CCCCCCCSCC(O)COC(c1ccccc1)(c1ccccc1)c1ccccc1 (stereo not given),-21.5%
9,COc1ccc(NC(=O)C(=O)C2CNC(=O)NC2=O)c(OC)c1 (stereo not given),-13.1%
10,N#Cc1cccc(CC(O)(c2ccccc2)c2ccccc2)c1,20.5%
11,CN(Cc1ccccc1)C(=O)Nc1ccc(F)c([N+](=O)[O-])c1,50.6%
12,CCCCCCCCCCCCCCCCCC(=O)OC(C(O)C=O)C(O)C(O)CO (stereo not given),-5.55%
13,CCOC(=O)N1C2C=C(C)C(ON2C(=O)c2ccccc2)C2C(C)C(=O)N21 (stereo not given),-17.5%
14,Cc1ccc(-c2cs/c(=N\N=C3/CSC(=O)N3Cc3ccccc3)n2-c2ccccc2)cc1,-2.55%
15,CCc1ccc(CC)c(OC)c1,-11.1%
16,O=C(O)CSc1n[nH]c(-c2ccccc2)n1,2.3%
17,Nc1cccc(OCc2nc(N)nc(N)c2-c2ccc(Cl)cc2)c1,-36%
18,CC(=O)C(=C(c1ccccc1)c1ccccc1)c1ccccc1,-46.6%
19,O=C(O)C1=C(C(=O)O)C2CCCC3C4CCCCC4N(N1)C23 (stereo not given),1.15%
20,Nc1ccccc1C(=O)Nc1ccccn1,0.45%
